Ten molecules from PubChem BioAssay AID1224865 (Sanford-Burnham Center for Chemical Genomics, 2016) can be followed below.

SMILES strings stand for the structures. Hit rate of the full screen: of about 360,000 compounds, about 1,100 (0.31%) were called active. This is one part of a sample in which actives are shown more often than they occur. Values without a mark were called inactive. No stated cut-off is given here; in the data, active means activity change above about 30% (passing the limit was not always enough); inactive means the rest.

In this assay the target is Hepatocyte nuclear factor 4-alpha (Homo sapiens) (UniProt P41235). Description: HNF4-alpha DNA association modulation – biochemical, fluorescence polarization, FITC-DNA, primary screen (AID 1224865). To be noted: HNF4a-FITC DNA binding, 1 h, at 10 µM, stronger effect = higher value.
Chain of Hepatocyte nuclear factor 4-alpha (Homo sapiens) (P41235 whole entry, looked up): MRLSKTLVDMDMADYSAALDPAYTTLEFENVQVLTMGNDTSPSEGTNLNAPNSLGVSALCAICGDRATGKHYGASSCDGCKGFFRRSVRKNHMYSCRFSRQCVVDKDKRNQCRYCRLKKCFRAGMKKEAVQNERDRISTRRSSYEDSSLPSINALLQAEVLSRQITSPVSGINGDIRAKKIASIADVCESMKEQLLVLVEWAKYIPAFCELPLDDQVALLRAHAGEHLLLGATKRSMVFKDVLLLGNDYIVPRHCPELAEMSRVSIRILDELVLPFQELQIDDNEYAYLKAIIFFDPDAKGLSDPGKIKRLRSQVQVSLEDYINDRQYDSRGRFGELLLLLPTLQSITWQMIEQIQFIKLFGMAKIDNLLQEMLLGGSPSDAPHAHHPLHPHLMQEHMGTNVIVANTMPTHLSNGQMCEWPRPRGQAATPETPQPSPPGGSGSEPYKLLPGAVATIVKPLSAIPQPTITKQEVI
On to `C=Cn1ccnc1P(=S)(c1cc(N(CC)CC)ns1)c1nccn1C=C`, for which the activity change was -0.17%.
Regarding `O=C(CCN1CCCCC1)NCC(=O)Nc1ccc(Br)cc1C(=O)c1ccccc1`, the activity change is 53% (active).
The value for `CCN(CC)c1ccc([N+](=O)[O-])c2cccnc12` was 4.4%.
The value for `COc1ccc(-c2nn(CCC#N)cc2C(=O)Nc2ccc(C(C)=O)cc2)cc1` was 2.38%.
The value for `O=C(CN1CCCCC1)Nc1ccc(Br)cc1C(=O)c1ccccc1Cl` was -1.1%; that for `COc1ccccc1N=Nc1c(O)[nH]c(=S)[nH]c1=O` was 68.8% (active); that for `CC1CC=CCC12C(=O)NC(=S)NC2=O` (stereo not given) was -0.2%.
In the case of `CCOCCc1c(O)[nH]c(=S)[nH]c1=O`, the activity change is -0.41%.
The value for `CN1CCN(C(=S)SCC(=O)Nc2ccc(Cl)cc2C(=O)c2ccccc2)CC1` was -2.35%.
Take `O=C1N=c2ccccc2=C/C1=C\c1c(O)[nH]c(=S)[nH]c1=O`: the activity change is 4.26%.
